Data as given in PubChem BioAssay AID1460 (National Center for Advancing Translational Sciences (NCATS), 2008).
The whole screen tested about 270,000 compounds, of which about 5,800 (2.1%) were called active. Not shown: some 16% with an inconclusive outcome. The full list was thinned out, with actives kept by preference. Unmarked numbers belong to inactive results. Calls come from the whole dose curve; as a rule, active = well fitted inhibition curve with a large enough effect; inconclusive = small, poorly fitted or top-dose-only effect; inactive = flat fitted curve, though single readings scatter.

What follows are molecules tested against Microtubule-associated protein tau (Homo sapiens) (UniProt P10636) (assay: qHTS for Inhibitors of Tau Fibril Formation, Thioflavin T Binding). Conditions: recombinant tau K18 P301L (four-repeat tau fragment), heparin-induced fibrillization, ThT fluorescence; series mostly up to 57.4 µM; activity, negative = inhibition: at the top concentration.
Outline: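 In this qHTS, human K18 P301L tau is incubated with compound and heparin for 6 hr at 37 C, and Thioflavin T fluorescence then reports fibril load.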
% is set by controls: 0 for no effect and ±100 for the full control effect; potency is the fitted concentration of half-maximal effect.
Note: nearly all actives have a fitted effect of over 55% in size.

Microtubule-associated protein tau (Homo sapiens), sequence (P10636 561-689 P618L limits assumed): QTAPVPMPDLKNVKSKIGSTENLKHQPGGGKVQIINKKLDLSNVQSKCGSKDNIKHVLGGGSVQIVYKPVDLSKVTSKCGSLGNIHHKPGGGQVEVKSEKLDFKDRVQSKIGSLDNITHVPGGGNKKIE

| Compound | activity, negative = inhibition | Potency |
| --- | --- | --- |
| O=C1Nc2ccc(Br)cc2/C1=N/N=C/C1=C(N2CCOCC2)C(=C\c2ccccc2)/CC1 | – | 4.47 µM (active) |
| O=C1C(c2ccccn2)=[N+]([O-])c2ccccc21 | – | 3.98 µM (active) |
| Cc1nc2nc(SCC(=O)NC3CCC(C)CC3)nn2c(C)c1Cc1ccccc1Cl (stereo not drawn) | -13.3% | – |
| CCOC(=O)c1ccc(-c2ccc(/C=C(\C#N)C(=O)Nc3ccc(OCC)cc3)o2)cc1 | – | 1.41 µM (active) |
| COc1ccccc1CNC(=O)C(=O)NCC(c1cccs1)S(=O)(=O)c1cccs1 (stereo not drawn) | -3.27% | – |
| O=C1c2ccccc2C(=O)c2c1cccc2N1CCN(Cc2ccccc2)CC1 | – | 14.1 µM (active) |
| O=C(Nc1ccc(F)cc1F)c1cnn(-c2ccc(F)cc2)c1-n1cccc1 | 7.82% | – |
| Brc1ccc(-c2csc(N/N=C/c3ccc4c(c3)OCO4)n2)cc1 | – | 4.47 µM (active) |
| O=Cc1cn(Cc2ccccc2)nc1-c1cccnc1 | -0.733% | – |
| Cc1c(/C=N/N2C(=O)C3C4C=CC(C4)C3C2=O)c2ccccc2n1C (stereo not drawn) | -16.2% | – |
| COc1cc(NC(=O)c2cc(C3CC3)nc3c2c(C)nn3-c2ccccc2)cc(OC)c1 | -5.05% | – |
| CCc1ccc2ncc3c(-c4ccc(C)cc4)nn(CC(=O)NCc4ccccc4)c3c2c1 | -6.61% | – |
| c1ccc(CNc2ncnc3[nH]ncc23)cc1 | 3.06% | – |
| COc1ccc(CCNC(=O)c2ccc3c(c2)sc2nc(-c4ccc(C)cc4)cn23)cc1OC | 16.4% | – |
| COc1cc(C2C(C(=O)OCCC#N)=C(C)NC3=C2S(=O)(=O)c2ccccc23)cc(OC)c1OC (stereo not drawn) | 1.33% | – |
| CCOC(=O)c1c(C)[nH]c(C)c1S(=O)(=O)NCC(=O)NCc1cccc(C)c1 | 3.96% | – |
| COc1ccccc1N1CCN(c2ncnc3onc(-c4ccc(F)cc4)c23)CC1 | -11% | – |
| Cc1ccc(CNC(=O)CCc2c(C)nn(-c3ccc(N4CCCC4)nn3)c2C)cc1 | -9.71% | – |
| O=[N+]([O-])c1ccc(N2CCN(S(=O)(=O)c3ccc4ccccc4c3)CC2)cc1NCc1ccco1 | -9.48% | – |
| O=C(NCCCc1ccccc1)c1ccc2c(c1)sc1nc(-c3ccc(F)cc3)cn12 | -2.4% | – |
| CCOCCCNC(=O)c1cc2c(=O)n3ccccc3nc2s1 | -11.4% | – |
| Cc1ccc(Cl)cc1N1CCN(C(=O)c2cn(C)c3ccc(S(=O)(=O)N(C)C4CCCCC4)cc3c2=O)CC1 | -2.4% | – |
| COc1cc(CNC(=O)c2cc3n(n2)CCCN(Cc2cccc(F)c2)C3=O)cc(OC)c1OC | -16.7% | – |
| COc1ccc(N=Cc2c(O)[nH]c3ccccc23)cc1OC | – | 14.1 µM (active) |
| COc1cccc(NC(=O)N(Cc2cn(C)c3ccccc23)C2CCCCCC2)c1 | -18.6% | – |

| Compound | activity, negative = inhibition | Potency |
| --- | --- | --- |
| COc1ccc(C2=NN(c3nc4ccccc4s3)C(=O)C2)cc1 | – | 10 µM (active) |
| COc1cc(Cl)c(C)cc1Nc1nnc(-n2nc(C)cc2C)c2ccccc12 | -5.87% | – |
| Cc1ccc(-n2c(C)cc(/C=N\NC(=O)CC(=O)NC(C)C)c2C)cc1 | -14.8% | – |
| Cc1cc(N/N=C/c2ccccc2F)c2ccccc2n1 | 0.109% | – |
| COc1cc(NC(=O)c2noc3c2CSc2ccccc2-3)cc(OC)c1OC | -11.9% | – |
| CCOc1ccccc1C(=O)Nc1ccc(S(=O)(=O)N2CCCCC2c2cccnc2)cc1 (stereo not drawn) | 8.63% | – |
| CCn1cc(C(=O)OCC(=O)Nc2cc(C)cc(C)c2)c(=O)c2ccc(C)nc21 | -9.74% | – |
| CCSC1=C(C#N)C(=O)n2c1cc1c2CCCC1 | – | 25.1 µM (active) |
| Cc1ccc(CNC(=O)CSc2c(C)cnc3c2c(=O)n(C)c(=O)n3C)cc1 | -3.11% | – |
| Clc1cccc(N=C2NN=C(c3ccc4c(c3)OCCO4)CS2)c1 | – | 15.8 µM (active) |
| CCOc1ccc(NC(=O)c2c(NC(=O)Cc3ccccc3)sc3c2CCCCC3)cc1 | – | 22.4 µM (active) |
| CCOC(=O)Nc1ccccc1N1C(=O)c2ccccc2C1=O | -1.89% | – |
| COC(=O)CCCC1=CC2=CC(=O)C(C)(OC(=O)c3cccs3)C(=O)C2=CN1c1ccc(CO)cc1 (stereo not drawn) | -2.21% [at 11.5 µM] | – |
| O=C(CCc1nc(CN2CCN(S(=O)(=O)c3ccc(Cl)cc3)CC2)no1)N1CCCCC1 | -2.38% | – |
| O=C(CCc1ccccc1)NCc1ccc2c(c1)CCN2C(=O)c1ccccc1 | -2.41% | – |
| CC(=O)N1C(=O)/C(=C2\SC(=S)N(NC(=O)c3ccc(O)cc3)C2=O)c2ccccc21 | – | 25.1 µM (active) |
| CCc1nc(NCCO)c(C#N)c2c1CCCC2 | -1.9% | – |
| Cc1ccc(S(=O)(=O)n2nc(C)c(S(=O)(=O)N3CCCCCC3)c2C)cc1 | 5.02% | – |
| CC(C)CCN(C(=O)Nc1ccc(Cl)c(Cl)c1)C(C)c1cccs1 (stereo not drawn) | -0.0803% | – |
| N#Cc1c(NC(=O)CCCl)sc2c1CCCCC2 | 0.0781% | – |
| COc1ccc(Cn2c(=O)cc(C)[nH]c2=S)cc1 | -15.3% | – |
| COc1cc(=O)[nH]c(=O)n1C(=O)Cc1ccccc1 | -6.37% | – |
| Cc1ccc(Cn2cc(CCC(=O)NCc3ccc(OC(C)C)cc3)c3ccccc32)cc1 | -3.01% | – |
| O=C(Nc1nc2ccccc2s1)c1ccc2c(c1)OCO2 | -0.597% | – |
| CC(C)(C)c1ccc(C(=O)NCC(c2ccco2)S(=O)(=O)c2ccc(F)cc2)cc1 (stereo not drawn) | -13.2% | – |

| Compound | activity, negative = inhibition | Potency |
| --- | --- | --- |
| CCS(=O)(=O)N1CCc2cc(C(=O)NCc3ccc(C)cc3)ccc21 | 6.94% | – |
| Cc1ccc(NC(=O)C2CCN(S(=O)(=O)c3cc(-c4noc(C)n4)ccc3C)CC2)c(C)c1 | 12.4% | – |
| Cc1ccc(N=Nc2c(C)[nH]n(-c3ccccc3)c2=O)cc1 | 0.0892% | – |
| O=C(N/N=C\c1ccc(Br)cc1)c1ccc(Cn2cccn2)o1 | 4.04% | – |
| CN(C)CCCN(C(=O)COc1ccccc1)c1nc2c(Cl)cccc2s1 | 3.98% | – |
| COc1cc(-c2cc3n(C)c(C)c(CCC(=O)Nc4ccc(F)cc4)c(=O)n3n2)cc(OC)c1OC | -6.9% | – |
| Cc1cc(N2CCN(c3ccccc3)CC2)nc(N2CCOCC2)n1 | -15.2% | – |
| CCN(Cc1ccccc1)C(=O)c1cn(-c2cccc(OC)c2)c(=O)c2ccccc12 | -12% | – |
| COc1cc(OC)c(NC(=O)Cc2ccc(-n3c(C)nc4cccnc43)cc2)cc1Cl | -1.35% | – |
| CCC(=O)Nc1c(C(=O)N2CCN(c3ccc(F)cc3)CC2)oc2ccccc12 | -8.2% | – |
| Cc1ccc(NC(=O)CN2CCC(C(N)=O)CC2)cc1[N+](=O)[O-] | 1.4% | – |
| O=C(CSc1nc2ccc([N+](=O)[O-])cc2[nH]1)c1ccc(Cl)cc1 | -14.3% | – |
| COc1ccc(Cl)cc1NC(=O)C(C)Sc1nc2c(c(=O)[nH]1)CCCC2 (stereo not drawn) | 6.23% | – |
| COC(=O)c1ccc(C(=O)OC)c(NC(=S)N2CCCCC2)c1 | -4.54% | – |
| CSc1ccccc1NC(=O)CN(C)CC(=O)Nc1ccc(Cl)cc1[N+](=O)[O-] | -20.7% | – |
| CCc1cccc(CC)c1NC(=O)Cn1c(=O)c(-c2cc(C)ccc2NC(C)=O)nc2ccccc21 | 0.406% | – |
| CC1=C(c2ccc(C)c(C)c2)S(=O)(=O)NC1=NCc1ccccc1Cl | -5.79% | – |
| CCc1ccc(NC(=O)c2nn(-c3ccc(C)cc3)c(=O)n(C)c2=O)cc1 | -10.4% | – |
| COc1ccc(C2C(=O)N(C3CCCCCC3)CC(=O)N2CCc2ccc(Cl)cc2)cc1OC (stereo not drawn) | -5.92% | – |
| CCOc1ccc2nc(N3CCCC(C(=O)Nc4cc(C)ccc4C)C3)sc2c1 (stereo not drawn) | -8.84% | – |
| CCCOc1ccc(NC(=O)CC2C(=O)N(c3ccccc3)C(=O)N2Cc2ccco2)cc1 (stereo not drawn) | -1.41% | – |
| COc1ccc(Cn2ccc3nc(C)c(C(=O)Nc4ccc(C)c(F)c4)cc3c2=O)cc1 | -2.05% | – |
| CCOc1ccc(OCC)c(NC(=O)c2cc(C)nc3c2c(C)nn3-c2cccc(Cl)c2C)c1 | -9.07% | – |
| Cc1cccc(COc2ccccc2/C=N/Nc2ccc([N+](=O)[O-])cc2)c1 | – | 3.16 µM (active) |
| CN(C)c1ccc(/C=N/NC(=O)c2ccc(Cn3cc(Br)cn3)o2)cc1 | – | 12.6 µM (active) |

| Compound | activity, negative = inhibition | Potency |
| --- | --- | --- |
| COc1ccc(NC(=O)CSc2nccn2Cc2ccc3c(c2)OCO3)cc1 | -11.5% | – |
| CC(C)(C)c1ccc(NC(=O)NCc2ccco2)cc1 | -6.98% | – |
| COc1ccccc1CSc1ncc(-c2ccc([N+](=O)[O-])cc2)[nH]1 | – | 14.1 µM (active) |
| CCOC(=O)c1c(NC(=O)COc2cc(C)ccc2C(C)C)sc(C)c1C | – | 25.1 µM (active) |
| CCOC(=O)C1=C(C)NC(=O)NC1c1ccccc1 (stereo not drawn) | -5.11% | – |
| O=C1c2ccccc2C2=Nc3ccccc3SC(c3ccccc3F)C12 (stereo not drawn) | – | 7.94 µM (active) |
| C#CCN1C(=O)C(O)(CC(=O)c2cc(OC)ccc2OC)c2ccccc21 (stereo not drawn) | 0.707% | – |
| Cc1cccc(C)c1NC(=O)CSc1ccc([N+](=O)[O-])cn1 | -7.69% | – |
| Cc1c(-c2cccc(NC(=O)C(C)(C)C)c2)nc2ncccn12 | -2.03% | – |
| CC(=O)c1cc2c(cc1N)OCO2 | -6.51% | – |
| COc1ccc(-c2nn3c(=O)cc(CN4CCN(C(=O)c5ccc(OC)c(OC)c5)CC4)nc3s2)cc1 | -16.3% | – |
| CC[C@@H]1Cc2cc(O)ccc2C2=C1c1ccc(O)cc1C[C@H]2CC | – | 17.8 µM (active) |
| CCN(CC)c1ccc2c(Nc3ccccc3)c(C=O)c(=O)oc2c1 | -12.6% | – |
| COc1ccc(Cl)cc1S(=O)(=O)N1CCC(c2ccncc2)CC1 | -4.64% | – |
| COc1ccc(-c2cc(C(=O)NCc3cc(OC)c(OC)c(OC)c3)[nH]n2)cc1 | -1.22% | – |
| CCC(Sc1nc2n[nH]c(C)c2c(=N)n1-c1ccccc1Cl)C(=O)N(CC)CC (stereo not drawn) | -9.58% | – |
| CC1(OC(=O)C2CCCC2)C(=O)C=C2C=C(c3ccc(C#N)cc3)OC=C2C1=O (stereo not drawn) | -0.0683% | – |
| CC(=O)c1cc(C#N)c(N2CCCCC2)nc1C | 0.825% | – |
| COc1ccccc1N=Cc1c(O)c2ccccc2oc1=O | -10.1% | – |
| COc1ccccc1OCCNc1cc(N2CCOCC2)ccc1[N+](=O)[O-] | – | 14.1 µM (active) |
| O=C(c1ccncc1)c1ccc([N+](=O)[O-])cc1 | 0.754% | – |
| O=C(CCSCc1cccc(F)c1)NCc1ccccc1 | 12.1% | – |
| COc1ccc2c(c1OC)C(=O)OC2c1c(O)nc(SC)n(-c2ccccc2)c1=O (stereo not drawn) | -12.8% | – |
